# Screens (PubChem)
# In the library only some 2.2% were active in any assay of this set; here they are far more common.
# LMP1 NFkB inh: Epstein-Barr LMP1 NF-kappaB reporter inhibition. LMP1-induced NF-kappaB luciferase reporter cells, luminescence. inhibition, % at 12.5 µM. 350,000 compounds, 0.69% hits; in the data active = inhibition above about 41%; inconclusive = no clear call, values can overlap the other calls;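 note: 0% = neutral control wells and 100% = reference inhibitor control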
# PGC1a acetyl inh: lowers PGC1a acetylation signal in U2OS cells. AlphaScreen anti-acetyl-lysine; with virally co-expressed GCN5 acetyltransferase. 350,000 compounds, 0.17% hits. inhibition, % at 15.6 µM;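 active = every replicate shows inhibition of at least 40%; inconclusive = mean inhibition at least 40% but some replicate below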;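 note: 0% = neutral control wells and 100% = positive control wells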
# LGR2 antag: blocks bursicon-induced cAMP signaling via Drosophila LGR2; HEK293 LGR2, CRE-luciferase, bursicon-stimulated, 4 h; inhibition, % at 9.99 µM; 380,000 compounds, 0.35% hits;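 active = drop in luminescence signal, shown as inhibition above about 50% in the replicate tests, limit read from the data, passing the limit was not always enough; inconclusive = probably only some replicates passing the limit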;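 note: agonist challenge used bursicon conditioned medium at about half maximal strength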
# PAX8 inh HTS: inhibitors of PAX8 transcriptional activity in RMG-I cells | RMG-I TPO-luciferase reporter, SteadyGlo, 24 h | inhibition, % at 12.6 µM | 360,000 compounds, 1.2% hits | AID 652154;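 active = mean replicate inhibition at least 60% with every replicate also reaching 60%; inconclusive = only one of the two criteria is met; inactive = mean below 60% and not all replicates reaching 60%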;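 note: luciferase light reporting Pax8 driven TPO promoter activity; plate controls were median of neutral control wells for no effect and mitoxantrone controls for full effect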
# EWS-Fli block: blocks EWS/Fli oncoprotein-driven transcription; A673 NR0B1-luciferase reporter, viability-normalised; inhibition, % at 12.6 µM; 350,000 compounds, 0.67% hits;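 active = mean inhibition of at least 50% after viability correction, with every replicate also passing that limit; inconclusive = mean reaches 50% but only one of two replicates passes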;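 note: firefly luciferase signal divided by Alamar Blue viability fluorescence both relative to DMSO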
# MITF TRPM1 inh: MITF TRPM1 promoter inhibition in SK-MEL-5 cells | SK-MEL-5 TRPM1 promoter luciferase, 24 h | AID 488899 | 330,000 compounds, 0.83% hits | inhibition, % at 12.5 µM;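 active = mean inhibition across replicates of 60% or more, whatever share of single replicates reaches that level; inconclusive = some that reach 60%, reason not given; inactive = mean inhibition across replicates below 60%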
# DNA binding: binds DNA displacing acridine orange; AC35, µM (top dose mostly 68 µM), without a hit: top-dose activity change, negative = DNA binding; AID 720586; 640 compounds, 2% hits; shares compounds with EWS-Fli block; salmon sperm DNA acridine orange fluorescence polarization;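 active = fitted curve reaches a 35% signal fall AC35 below twice the sample's top valid tested dose, actives reach about 48 µM in these data; inactive = the rest, including activity in the rising direction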;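 note: lower polarization ratio signals compound binding to DNA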
# Numbers without * were called inactive; ? = inconclusive; · = no result given; [ ] = another dose, or the depositor's remark.
SMILES,LMP1 NFkB inh,PGC1a acetyl inh,LGR2 antag,PAX8 inh HTS,EWS-Fli block,MITF TRPM1 inh,DNA binding
CC(C)N1C/C(=C/c2ccsc2)C(=O)/C(=C/c2ccsc2)C1,-88.2,-6.7,17.3,40.6,71.9*,100.8*,-27.2%
CN1C(=O)c2cc(NC(=O)c3ccc(Cl)cc3)ccc2OC[C@@H]2O[C@@H](CC(=O)NCc3cccc(F)c3)CC[C@H]21,·,0.0,12.0,32.8,61.3*,·,6.2%
N#C[C@H]1N[C@H](CO)[C@H]1c1ccc(C#Cc2ccc(F)cc2)cc1,·,-16.6,-43.1,-26.9,53.1*,·,5.8%
CCC(=O)Nc1ccc2c(c1)C(=O)N(C)[C@@H]1CC[C@@H](CC(=O)NCCc3ccccc3)O[C@@H]1CO2,·,4.8,-1.1,0.7,0.2,·,·
Cc1csc(NC(=O)CCc2c(C)nc3cc(-c4ccc(Cl)cc4)nn3c2C)n1,27.5,0.7,-74.3,11.1,56.2*,54.5,-7.7%
O=c1c(Cl)cc(Cl)nn1-c1ccccc1,-10.8,·,-4.9,87.8*,64.0*,44.0,1.2%
N#C[C@H]1[C@H](c2ccc(-c3ccccc3F)cc2)[C@@H](CO)N1C(=O)c1ccccn1,·,7.2,-23.3,-6.6,57.0*,·,-11.5%
CCCC(=O)NC(c1ccc2c(c1)OCO2)c1cc(Cl)c2cccnc2c1O (centres undefined),12.9,·,·,·,·,30.6,·
CCOc1ccc(-c2noc(CCC(=O)O)n2)cc1,-1.1,0.8,-15.5,-21.5,53.8*,68.0*,-5.4%
CC(=O)OC1CCC2C3CCC4OC(=O)CCC4C3CCC12C (centres undefined),2.6,9.9,-29.8,5.0,2.3,-8.4,·
CCOc1ccc(OCc2ccc(C(=O)NN=Cc3ccc[nH]3)cc2)cc1,10.1,46.5*,7.8,34.3,57.1*,·,-0.4%
C[C@@H]1CN([C@H](C)CO)S(=O)(=O)c2ccc(C#Cc3ccncc3)cc2O[C@@H]1CN(C)C(=O)Nc1ccc2c(c1)OCO2,·,-3.3,-9.1,69.6*,65.4*,·,-3.7%
COc1ccc2c3c(n(C)c2c1)[C@@H](CO)N(Cc1ccccc1)CC31CCN(C(=O)c2ccccc2F)CC1,·,-1.1,9.9,1.9,32.7,·,·
c1ccc(-c2nc3ccccc3o2)nc1,-28.8,-3.3,·,·,·,-33.4,·
O=C(C1CC1)N1CC[C@@H]2[C@@H](CO)Nc3ccc(C#Cc4ccc(F)cc4)cc3[C@@H]21,·,8.8,25.1,4.2,5.9,·,·
Nc1ccn([C@@H]2O[C@H](CO)[C@@H](O)C2O)c(=O)n1 (some centres undefined),46.7*,-0.8,27.5,25.1,50.5*,17.6,-7.4%
CCCCC[C@H](C)N1C[C@H](COCc2ccccc2)Oc2cc(N3CC[C@@H](N(C)C)C3)ccc2S1(=O)=O,·,·,-1.5,25.9,59.5*,·,-3.8%
COc1ccccc1S(=O)(=O)N[C@@H]1C=C[C@H](CC(=O)N2CCCCC2)O[C@@H]1CO,·,-10.7,11.9,-7.3,16.3,·,·
C[C@H]1CN([C@@H](C)CO)S(=O)(=O)c2ccc(C#CCN(C)C)cc2O[C@@H]1CN(C)Cc1ccccc1F,·,-27.2,17.5,·,11.4,·,·
OC[C@@H](O)[C@@H](O)[C@H](O)[C@@H](O)CO,-1.2,6.9,·,·,1.3,-2.8,·
CCCCCCCCn1ccc(=N)cc1,15.0,3.6,11.9,6.7,15.1,9.9,·
CCCC#Cc1ccc2c(c1)O[C@@H](CN(C)C(=O)c1ccccn1)[C@@H](C)CN([C@H](C)CO)S2(=O)=O,·,-19.7,25.1,·,-2.7,·,·
COc1ccc(-c2cnc3c(c2)C(=O)N([C@H](C)CO)C[C@H](C)[C@H](CN(C)S(=O)(=O)c2cccc(F)c2)O3)cc1,·,-0.4,19.7,·,12.3,·,·
COc1ccc(CN(C)c2ncnc3sccc23)c(OC)c1OC,20.9,·,-0.2,23.3,63.0*,24.7,-6.7%
CC(C)c1ccccc1NC(=O)COC(=O)CCN1C(=O)/C(=C\C=C\c2ccccc2)SC1=S,10.1,·,-3.0,26.0,62.1*,62.9*,-9.9%
SMILES,LMP1 NFkB inh,PGC1a acetyl inh,LGR2 antag,PAX8 inh HTS,EWS-Fli block,MITF TRPM1 inh,DNA binding
Cc1noc(C)c1NC(=O)Nc1ccc2c(c1)CC(=O)N([C@@H](C)CO)C[C@H](C)[C@@H](CN(C)Cc1ccc(Oc3ccccc3)cc1)O2,·,-2.1,-1.4,-0.2,-2.5,·,·
CCCn1nnc(NC(=S)NC(=O)C(C)(C)C)n1,-7.0,·,12.1,-21.0,87.5*,-7.7,0.0%
Cc1ccc(-n2nnnc2Sc2nc([N+](=O)[O-])nn2C)cc1,5.6,6.9,4.2,-3.3,35.0,21.5,·
COC(=O)C[C@H]1C=C[C@@H](NC(=O)Nc2ccc(C(F)(F)F)cc2)[C@H](CO)O1,·,2.3,9.2,-13.2,67.1*,·,-3.5%
CCCc1cn(CC[C@@H]2CC[C@@H](NC(=O)Nc3ccc4c(c3)OCO4)[C@@H](CO)O2)nn1,·,4.0,-4.1,-13.5,-1.0,·,·
CCCNC(=O)N1[C@H](C#N)[C@H](c2ccc(C#Cc3cccc(F)c3)cc2)[C@H]1CO,·,-22.6,3.5,19.6,60.6*,·,-0.6%
CCOc1cc(/C=N\Nc2ccc([N+](=O)[O-])cc2)ccc1OCC(=O)Nc1ccc(C)c(C)c1,-7.7,-2.3,·,·,·,2.2,·
Cc1[nH][nH]c(=O)c1C(c1c(C)[nH][nH]c1=O)c1cn(Cc2ccc(Cl)c(Cl)c2)c2ccccc12,16.3,·,-1.5,28.1,53.0*,40.4,2.4%
CN(C)c1ncnc2c1ccn2C1OC(CO)C(O)C1O (centres undefined),7.1,52.5*,22.7,?,62.5*,3.9,13.7%
N#C[C@H]1[C@H](c2ccc(C#Cc3ccccc3F)cc2)[C@@H](CO)N1C(=O)C1CCCCC1,·,-10.0,33.9,59.1,66.2*,·,-14.3%[60 µM]
CN(C)CC(=O)N[C@H]1CC[C@H](CC(=O)NCc2ccc(Cl)cc2)O[C@@H]1CO,·,-2.4,-19.8,-5.4,5.1,·,·
CCc1ccc(Cn2ncc3c(C(=O)O)cc(C)nc32)cc1,3.1,-0.3,-12.5,-5.1,75.4*,-9.1,9.5%
C/C=C/c1ccc2c(c1)O[C@@H](CN(C)C)[C@@H](C)CN([C@@H](C)CO)S2(=O)=O,·,-0.1,-30.3,·,-9.0,·,·
O=[N+]([O-])CC(c1ccccc1)c1c[nH]c2ccccc12 (centres undefined),·,-2.5,5.6,31.2,37.1,·,·
CCOCCCNCC(O)c1ccccc1 (centres undefined),0.2,3.0,-6.8,6.7,·,18.6,·
Cc1cc(N/C=C/C(=O)c2ccccc2)ccc1Br,-88.2,-11.9,0.2,-113.0,-4.1,-19.2,·
